We go through 16 compounds from ChEMBL document CHEMBL1157539, “Thousands of chemical starting points for antimalarial lead identification” (Nature, 2010).

SMILES strings stand for the structures.

What is called Inhibition is the relative decrease from the control value, in per cent. A lower Inhibition goes with little suppression.

The subject of the assay is HepG2. Put plainly: GSK_TCMDC: Percent inhibition of human HepG2 cell line. Test compounds present at 10uM. Format: functional.
Compound `COc1ccc2ncc(F)c(CCN3CC(O)C(CNCc4ccc(F)cc4)C3)c2n1.Cl` (stereo unspecified) gave an Inhibition of 38%.
`CCc1c[nH]c2c(N3CCCC3=O)cc(C(=O)N[C@@H](Cc3ccccc3)[C@H](O)CNC(C)(C)CCCC(C)C)cc12.O=CO` had an Inhibition of 22%.
In turn, `CC(C)NCc1ccc(-c2ccc(-c3nc4cc(F)ccc4[nH]3)cc2)cc1.O=C(O)C(F)(F)F` returned an Inhibition of 14%.
The figure for `CCOc1cc(C)ccc1C1CCN(CCCCNC(=O)c2ccc(-c3ccc(C(F)(F)F)cn3)cc2)CC1.Cl` is 55%.
Compound `CCNC1=NC2=C(CC(C(C)(C)C)CC2)C2(CCC(C(C)(C)C)CC2)S1.Cl` (stereo unspecified) registered an Inhibition of 40%.
As to `COc1ccc2nccc([C@@H](O)CN3CCC(NS(=O)(=O)c4cc(Br)c(Br)s4)CC3)c2c1`, the Inhibition amounted to 14%.
With `O=C(Nc1ccccc1F)N(CCCn1ccnc1)Cc1csc(-c2ccc(CNCc3ccccc3)cc2)n1.O=C(O)C(F)(F)F`, the Inhibition worked out at 24%.
Regarding `Br.COc1ccc2c(c1)CCCC2C(C)NCC(O)c1cccc(C(F)(F)F)c1` (stereo unspecified), the Inhibition stood at 3%.
The compound `COc1ccc2nccc([C@@H](O)CN3CCC(NC(=O)C(c4cc5ccccc5o4)N4CCC(Cc5ccccc5)CC4)CC3)c2c1` (stereo partly specified) returned an Inhibition of 11%.
`CSc1nc2cc3c(cc2n1C(=O)c1ccc(C)cc1)OCCO3` yielded an Inhibition of 0%.
`Cl.O=S(=O)(c1ccc(OCc2ccc(Cl)cc2)cc1)c1cc2c(cc1OCc1ccccc1)CCN(CC1CC1)CC2` registered an Inhibition of 19%.
Compound `CN(C)CCN(C)Cc1ccc(-c2ccc(NS(=O)(=O)c3cccc4cccnc34)cc2)cc1.O=C(O)C(F)(F)F` yielded an Inhibition of 23%.
The same measure for `FC(F)(F)c1cccc(Nc2nc(-c3ccccc3)nc3ncccc23)c1`: 17%; for `CCc1ccc2nc(-c3ccc(F)cc3)nc(SCC(=O)Nc3sc(C)c(C)c3C#N)c2c1`: 0%; for `Cc1cc(C(=O)Nc2nc(-c3ccccn3)nc3ccsc23)no1`: 44%.
As to `Cc1ccc(-c2noc(=O)n2CC(=O)Nc2ccccc2-c2ccccc2)cc1`, the Inhibition was 0%.
